Measured values published in PubChem BioAssay AID624330 (Southern Research Specialized Biocontainment Screening …, 2012).
Screen size: about 340,000 compounds; about 2,100 (0.62%) were called active.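 The calls were made as follows: active = first-screen hits whose inhibition reached a set limit at any dose in the follow-up dose series; inconclusive = inhibition above the set first-screen limit but never retested; inactive = the rest.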 Only a sample is shown. Potency and affinity values are given separately.

The molecules below were run against Rac GTPase-activating protein 1 (Homo sapiens) (UniProt Q9H0H5) (assay: MgcRacGAP GTPase-activating activity inhibitors, confirmation, biochemical, ADP Hunter fluorescence, primary and confirmatory (AID 624330;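 also: fluorescence reports GDP produced by GAP-driven GTP hydrolysis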)). Details: MgcRacGAP-stimulated Rac1 GTP hydrolysis, at 30 µM, active compounds read high, GST-tagged Rac1 F28L mutant substrate.
Rac GTPase-activating protein 1 (Homo sapiens), sequence (Q9H0H5 whole entry, looked up): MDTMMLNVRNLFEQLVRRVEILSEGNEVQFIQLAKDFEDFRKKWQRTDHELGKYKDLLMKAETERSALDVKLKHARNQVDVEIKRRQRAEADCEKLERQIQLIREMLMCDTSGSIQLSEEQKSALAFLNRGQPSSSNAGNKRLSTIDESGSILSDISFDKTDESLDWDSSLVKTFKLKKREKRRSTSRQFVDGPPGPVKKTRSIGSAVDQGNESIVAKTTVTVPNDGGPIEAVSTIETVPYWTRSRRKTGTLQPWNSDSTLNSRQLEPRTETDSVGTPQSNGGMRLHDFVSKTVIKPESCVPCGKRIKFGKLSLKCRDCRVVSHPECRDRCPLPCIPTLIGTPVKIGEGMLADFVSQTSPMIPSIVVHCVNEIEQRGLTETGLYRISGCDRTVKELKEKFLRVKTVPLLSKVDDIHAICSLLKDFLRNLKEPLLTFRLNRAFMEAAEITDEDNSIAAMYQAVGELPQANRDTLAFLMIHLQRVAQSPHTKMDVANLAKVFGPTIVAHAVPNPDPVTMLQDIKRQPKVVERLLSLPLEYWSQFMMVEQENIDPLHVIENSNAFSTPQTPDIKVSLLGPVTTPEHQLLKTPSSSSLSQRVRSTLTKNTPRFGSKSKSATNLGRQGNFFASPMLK

inhibition, inactive:
CCC[C@@H](CN1CCC[C@H]1CN1C(N)=NC[C@@H]1Cc1ccccc1)N1C[C@@H]([C@H](C)CC)N(CCCC2CCCC2)C1=N 12.3%
COc1ccccc1CNC(=O)COC(=O)Cc1c[nH]c2ccccc12 4.99%
CC1CCCC(C)N1CCCNC(=O)CN1C(=O)c2cccnc2Oc2ccc(Cl)cc21 (stereo not given) 6.32%
CCC(C)N1CCCCC1C(=O)Nc1c(C)cc(C)cc1C (stereo not given) 2.22%
CCc1ccc(NC(=O)CCc2nc3ccccc3[nH]2)cc1 10.8%
COc1ccc(Br)cc1CNc1ccc(S(N)(=O)=O)cc1 0.46%
COc1ccc(Br)cc1CNc1ccccc1 26%
CC(C)n1c(SCC(=O)Nc2nncs2)nnc1C1CC1 4.43%
NC(=O)C[C@H](NC(=O)c1ccc(Cl)cc1)C(=O)OCc1ccccc1 8.75%
COc1cccc(NC(=O)C(=O)c2cn(CC(=O)N3CCCC3)c3ccccc23)c1 10%
CN=c1scc(-c2ccccc2F)n1/N=C/c1ccc(O)c(O)c1O -8.6%
C=CCN=c1scc(-c2ccco2)n1/N=C/c1ccc(O)c(O)c1O -25.9%
COCCN=c1scc(-c2ccco2)n1/N=C/c1ccc(O)c(O)c1O -21.8%
CC(C)n1c(-c2ccco2)csc1=Nc1cccnc1 11.3%
COc1ccc(O)c(/C=N/n2c(-c3ccco3)csc2=Nc2cccnc2)c1 14.5%
CCN=c1scc(-c2ccc(F)cc2)n1/N=C/c1ccccn1 9.08%
CCN=c1scc(-c2ccco2)n1/N=C/c1ccc(OC)c(O)c1 28%
CCN=c1scc(-c2ccco2)n1/N=C/c1ccc(O)cc1 13.7%
CCCCc1ncc(CN2CCC(n3nccc3NC(=O)C(OC)c3ccccc3)CC2)[nH]1 (stereo not given) 8.08%
O=C(CN1CCN(Cc2ccccc2)C1=O)NCc1ccc(Cl)cc1 3.73%
NC(=O)COc1ccc(C(=O)NCC2(N3CCOCC3)CCCCC2)cc1 4.65%
Cc1ccc([C@H]2C[C@@H](O)[C@H](n3cc(COC(=O)c4ccccc4)nn3)CN2Cc2cccs2)cc1 -0.67%
COc1ccccc1NC(=O)c1ccc(NC(=O)COC(=O)c2cncc(Br)c2)cc1 5.46%
CC(C)CC1C(C#N)=C(N)OC2=C1C(=O)CC(c1ccccc1)C2 (stereo not given) -2.75%
COc1ccc(CCn2c(-c3cc([N+](=O)[O-])cc([N+](=O)[O-])c3)nc3nc4ccccc4nc32)cc1 4.41%
